Screens deposited in PubChem by The Scripps Research Institute Molecular Screening Center.
FBW7 act – human FBW7 E3 ligase activation, primary screen; AlphaScreen FBW7–phospho-cyclin E peptide binding, activator screen; normalized activity (activation), % at 26.1 µM; Q969H0; AID 1259310; actives 0.13% (n = 650,000); in the data active = normalized activity above about 1.9%;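 also: purified mutant Fbw7 with reduced substrate affinity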
MITF inh – human MITF inhibition, primary screen. AID 1259374. inhibition, % at 2.6 µM. O75030. AlphaScreen MITF homodimerization, bead proximity signal. actives 0.91% (n = 650,000); in the data active = inhibition above about 50%
TEAD-YAP inh – TEAD-YAP interaction inhibition | HEK-TIYL cells, TEAD-Gal4/YAP UAS-luciferase luminescence | inhibition, % at 9.12 µM | actives 1.4% (n = 640,000); in the data active = inhibition above about 32%
GPR151 ag – human GPR151 activation. PathHunter beta-arrestin GPR151 cells, luminescence. activation, % at 11.2 µM. actives 1% (n = 650,000). AID 1508602; in the data active = activation above about 4.9%
Target sequence (Q8TDV0 whole entry, looked up): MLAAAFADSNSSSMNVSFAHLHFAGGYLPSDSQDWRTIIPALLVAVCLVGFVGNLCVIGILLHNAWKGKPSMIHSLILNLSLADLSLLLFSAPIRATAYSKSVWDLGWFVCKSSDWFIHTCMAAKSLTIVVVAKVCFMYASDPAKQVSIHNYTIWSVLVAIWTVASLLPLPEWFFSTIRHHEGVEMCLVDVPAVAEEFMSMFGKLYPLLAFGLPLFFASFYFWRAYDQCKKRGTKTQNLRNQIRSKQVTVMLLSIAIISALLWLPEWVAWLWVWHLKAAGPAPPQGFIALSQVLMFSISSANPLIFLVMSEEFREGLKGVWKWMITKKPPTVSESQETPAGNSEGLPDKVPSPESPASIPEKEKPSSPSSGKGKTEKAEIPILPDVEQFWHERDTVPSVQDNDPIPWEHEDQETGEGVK
Each line names hits and unclear results; the compound was inactive in the other large screens; ! = not confirmed by another sample. This is a sample that favours compounds with a hit; in the whole collection about 3.5% have one here.

Cc1nc2sccn2c(=O)c1CCN1CCC(=C(c2ccc(F)cc2)c2ccc(F)cc2)CC1	none
CN(C)c1ccc(-c2ccc(OC3CCN(c4ncccn4)CC3)cc2)cn1	TEAD-YAP inh 48
CS(=O)(=O)Nc1cccc(-c2ccnc(Nc3ccccc3)n2)c1	TEAD-YAP inh 68
Cc1ccc(-c2nnn(CC(=O)c3ccc4c(c3)OCCO4)n2)cc1	none
O=C(NCCO)c1ccnc(N2CCN(c3ccccn3)CC2)c1	none
Cc1ccc(-c2nc(S(=O)(=O)c3ccc(Cl)cc3)c(NCc3ccccc3)o2)cc1	none
O=C(Nc1ccc(N2CCCC2=O)cc1)c1ccco1	TEAD-YAP inh 59
Cc1nc(C(=O)N2CCCC(c3nc(-c4ccncc4)ncc3-c3ccccc3)C2)cs1 (stereo not drawn)	TEAD-YAP inh 53.6
CC(=O)c1ccc(C(=O)Nc2ccccc2-c2nc3ccccc3[nH]2)cc1	none
O=C(NCCN1CCOCC1)c1nn2c(c1Cl)NC(c1ccc(Br)cc1)CC2C(F)(F)F (stereo not drawn)	none
Cn1c2ccccc2c2nnc(N/N=C/c3ccccn3)nc21	TEAD-YAP inh 36
CCN(CC)C(=O)c1ccc(Sc2ccc(Br)cc2)c([N+](=O)[O-])c1	none
COc1cccc(CC2=NOC(C(=O)NCC(C)(C)CO)C2)c1 (stereo not drawn)	none
CCc1ccccc1NC(=O)C(=O)NCCOC	none
Cc1nc2sc(-c3ccccc3)cc2c(=O)[nH]1	TEAD-YAP inh 65.6
CCCCN1C(C)=CC(=C2C(=O)c3ccccc3C2=O)C=C1C	TEAD-YAP inh 56
CCc1cccc(CC)c1N1C(=O)C(Cl)=C(OC)C1=O	none
CCC(C)NS(=O)(=O)c1ccc(Br)cc1 (stereo not drawn)	none
Cc1c(C(=O)OC(C)C)[nH]c2c1C(=O)CC(c1cccs1)C2 (stereo not drawn)	TEAD-YAP inh 60
O=C(Nc1ccccc1NC(=O)c1ccccn1)Nc1c(F)cccc1F	none
Oc1ccc(N=Cc2ccc[nH]2)cc1N=Cc1ccc[nH]1	MITF inh 87
COc1ccc2c(c1)c1nc(N(C)C)nc3c1n2CCN3C	TEAD-YAP inh 87.8
COc1cccc(C2=NN3C(C2)c2cccc(OC)c2OC3c2ccc(F)c(F)c2)c1 (stereo not drawn)	none
COc1cccc(/C=N/NC(=O)c2cc(-c3ccc(C)cc3)n[nH]2)c1	TEAD-YAP inh 45.4
COc1cc(Nc2nc(N3CCN(c4ccccn4)CC3)nc3c2ncn3CCN2CCCC2=O)cc(OC)c1OC	TEAD-YAP inh 33
Fc1ccc(C2CC(c3ccc4c(c3)OCO4)Nc3nnnn32)cc1 (stereo not drawn)	none
O=C1CN(CC(=O)Nc2cc(Cl)ccc2Cl)CCN1	none
Cc1cnc(Nc2ccc(N3CCOCC3)cc2)nc1Nc1ccccc1	TEAD-YAP inh 63
COc1cc2nc(Oc3ccccc3)nc(Nc3ccc(N4CCOCC4)cc3)c2cc1OC	TEAD-YAP inh 42
CCOc1ccc(OCCCNCCO)cc1	none
O=c1c2sc(=S)n(-c3ccccc3)c2nc(SCc2nc3ccccc3[nH]2)n1-c1ccccc1	TEAD-YAP inh 33
Cc1noc(C)c1-c1nc(NC2CC2)c2ncn(Cc3ccc(C(F)(F)F)cc3)c2n1	none
COc1cccc2c1OC1(CCN(C(=O)Cc3ccc(F)cc3)CC1)OC2	none
NNc1nncc2ccccc12	TEAD-YAP inh 37!
CCN(CC)CCOC(=O)c1ccc(C(C)(C)C)cc1	none
Cc1ccc(-c2cc(C(=O)NN)[nH]n2)c(C)c1	TEAD-YAP inh 43.4
COc1ccc(-c2nc(Nc3ccc(N4CCOCC4)cc3)c3[nH]cnc3n2)cc1	TEAD-YAP inh 64.2
CCn1nnc(NC(=O)c2ccc(OC(C)C)cc2)n1	TEAD-YAP inh 44
COCc1ccc(CN2CCCC(CNC(=O)c3cccc(C(F)(F)F)c3)C2)o1 (stereo not drawn)	none
COc1ccc(C(C)=O)cc1COC(=O)c1ccc(S(=O)(=O)C(F)F)cc1	none
Cn1c(=O)n(Cc2ccccc2)c(=O)c2c1nc(NN)n2Cc1ccccc1	none
COc1ccc(-n2c(SCc3csc(C)n3)nc3c(sc(=S)n3-c3ccccc3)c2=O)cc1OC	none
COC(CNS(=O)(=O)c1ccc(Oc2ccc(S(=O)(=O)NCC(OC)OC)cc2)cc1)OC	TEAD-YAP inh 49
O=C(O)CCN(CCC(=O)O)c1nnc(-c2ccccc2)s1	none
C=CCn1c(C)cc(C(=O)CSc2nnc(N)s2)c1C	TEAD-YAP inh 39
CC(C)n1cnc2c(Nc3ccc(N4CCOCC4)cc3)nc(-c3ccc(C(N)=O)cc3)nc21	TEAD-YAP inh 32
COc1cc(C(=O)N2CCN(Cc3cccc(Cl)c3)CC2)cc(OC)c1OC	none
N#Cc1cc(N)c(Nc2ccccc2)cc1C#N	none
COCCCNC(=O)c1ccc(OC(C)=O)cc1	none
Cn1c(-c2ccccc2)cnc1NC(=O)c1ccc(F)cc1	TEAD-YAP inh 49.1
CNC(=O)c1ncccc1Nc1cc(Nc2ccc3c(c2)CCC(=O)N3)ncc1C(F)(F)F	TEAD-YAP inh 35
Cc1ccc(N(CC(=O)NCc2ccccc2C)S(C)(=O)=O)c(C)c1	none
COc1ccccc1CNS(=O)(=O)c1ccc(Oc2ccc(S(=O)(=O)NCc3ccccc3OC)cc2)cc1	TEAD-YAP inh 43
COc1ccc(C(=O)Nc2ccccc2C(=O)NCCCC(=O)O)cc1	FBW7 act 2.0
COC(=O)CSc1nnc(CNC(=O)c2cccc(C)c2)n1C	none
Fc1cccc(Cl)c1CN1CCc2nncn2CC1	none
Cc1cccc(NC(=O)c2ccc([N+](=O)[O-])cc2C(=O)O)c1	none
O=C(Nc1cc(Cl)ccc1Cl)c1cc(Cl)cc(Cl)c1O	TEAD-YAP inh 57
Cc1cc(-c2ccccc2)n(-c2ccc(Cl)cc2)n1	none
CSc1nnc(C)c(=O)n1COC(=O)c1ccccc1I	none
CC1(C)Oc2ccc(C(=O)N3CCCCCC3)cc2N(CC(=O)NCc2ccccc2)C1=O	none
COc1ccc(CCNc2ncnc3c2oc2ccccc23)cc1OC	TEAD-YAP inh 46
COc1ccc(C(=O)OCC#CCSc2nnc(-c3ccncc3)o2)cc1	none
Cc1c(NC(=O)Cc2ccc(Cl)cc2)c(=O)n(-c2ccccc2)n1C	none
COc1cc(-c2nc(Nc3ccccc3F)c3ccccc3n2)cc(OC)c1OC	TEAD-YAP inh 32
CCN(CC)C(=O)C1CCCN(c2nc(NCCCN3CCCC3=O)c3ncn(-c4ccccc4)c3n2)C1 (stereo not drawn)	TEAD-YAP inh 36
O=C(Nc1ccc(N2CCCCC2)cc1)c1ccc(-c2ccccc2[N+](=O)[O-])o1	none
CCC(=O)N1CCCC(c2nnc(-c3ccccc3F)s2)C1 (stereo not drawn)	TEAD-YAP inh 74
OCC1CCCN1c1nc(NCc2nc3ccccc3[nH]2)c2ncn(-c3ccccc3)c2n1 (stereo not drawn)	TEAD-YAP inh 48
O=C(Nc1ccc(-c2cn3ccsc3n2)cc1)c1cccnc1Cl	TEAD-YAP inh 46.0
COC(=O)/C=C1\S/C(=N\N=C\c2ccc3c(c2)OCO3)NC1=O	none
O=C(Cc1ccccn1)N1CCc2c([nH]c3ccccc23)C1c1ccccn1 (stereo not drawn)	none
CCOc1ccccc1NC(=O)CSc1nnc(NC(=O)C2CCCCC2)s1	none
COc1ccc2nc3sc(C(=O)O)c(N)c3cc2c1	none
Cc1c(N(C(=O)c2ccc(Br)cc2)C(C)C)c(=O)n(-c2ccccc2)n1C	none
